Hits are enriched below; roughly 3.5% of the tested compounds scored in any of these assays.
TEAD-YAP block: TEAD-YAP interaction inhibition. HEK-TIYL cells, TEAD-Gal4/YAP UAS-luciferase luminescence. inhibition, % at 9.12 µM. 1.4% of 640,000 active; in the data active = inhibition above about 32%;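 note: 0% = median of test compound wells and 100% = reference inhibitor wells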
MITF inh: inhibitors of human MITF. AlphaScreen MITF homodimerization, bead proximity signal. inhibition, % at 2.6 µM. 0.91% of 650,000 active. AID 1259374; in the data active = inhibition above about 50%;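 note: 0% = vehicle wells with protein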
GPR151 ag: activates the human receptor GPR151; Q8TDV0; PathHunter beta-arrestin GPR151 cells, luminescence; activation, % at 11.2 µM; 1% of 650,000 active; in the data active = activation above about 4.9%;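 note: 0% = median of compound wells and 100% = cells with positive control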
Target sequence (Q8TDV0 whole entry, looked up): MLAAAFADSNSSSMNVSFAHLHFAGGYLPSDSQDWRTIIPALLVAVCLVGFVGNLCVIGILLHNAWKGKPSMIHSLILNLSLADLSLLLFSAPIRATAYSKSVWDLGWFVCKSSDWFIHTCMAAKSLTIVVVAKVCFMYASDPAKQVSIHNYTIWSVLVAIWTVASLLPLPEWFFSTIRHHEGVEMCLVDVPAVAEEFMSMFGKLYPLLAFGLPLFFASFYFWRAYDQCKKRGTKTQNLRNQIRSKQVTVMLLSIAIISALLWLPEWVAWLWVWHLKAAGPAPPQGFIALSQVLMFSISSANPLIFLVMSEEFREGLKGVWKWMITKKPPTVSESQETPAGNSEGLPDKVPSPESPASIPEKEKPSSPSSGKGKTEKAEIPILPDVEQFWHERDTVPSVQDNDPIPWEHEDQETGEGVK
FBW7 act: human FBW7 E3 ligase activation, primary screen | Q969H0 | AlphaScreen FBW7–phospho-cyclin E peptide binding, activator screen | normalized activity (activation), % at 26.1 µM | 0.13% of 650,000 active; in the data active = normalized activity above about 1.9%;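 note: purified mutant Fbw7 with reduced substrate affinity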
Numbers without * were called inactive.

SMILES	TEAD-YAP block	MITF inh	GPR151 ag	FBW7 act
COc1ccc2oc(-c3cccc(NC(C)=O)c3)nc2c1	40*	-2	-8	0
COc1ccccc1CNc1nc(C)nc2sc(C)c(C)c12	46*	0	2	0
CCOc1ccc(Nc2nc(-c3sc(NC(=O)CC)nc3C)cs2)cc1	48*	7	-2	0
COc1ccc(C2CC(=O)C3=C(C2)NC(C)=C(C(=O)OC(C)C)C3c2ccc(F)cc2)cc1OC (stereo unspecified)	42*	-14	0	0
COc1cc(OC)cc(C(=O)N2CCN(Cc3cccc(Br)c3)CC2)c1	5	41	-2	0
CNC(=O)c1ccccc1Nc1cc(NC(=O)Cc2ccc(OC)cc2)ncc1C#N	40*	-10	0	0
Nc1nccc(-c2ccc3nc(C4COc5ccc(C(=O)NC6CCC6)cc5C4)[nH]c3c2)n1 (stereo unspecified)	-5	6	0	0
COCCOC(=O)c1[nH]c2c(c1C)C(=O)C(C(=O)OC)C(C)C2 (stereo unspecified)	-10	-15	-1	0
CC(C)CC(=O)NCC1Cc2c(F)ccc(-c3ccncc3)c2O1 (stereo unspecified)	1	6	-1	0
CCn1c(=N)c(C(=O)NC)cc2c(=O)n3cccc(C)c3nc21	32*	20	-1	0
CCC(C)(C)c1ccc(OCCCC[n+]2ccc(C)cc2)c(C(C)(C)CC)c1	45*	-8	0	0
COc1cc(OC)cc(C(=O)c2ccc(C(=O)Nc3cc(C(C)C)c(O)cc3C)cc2)c1	47*	-1	0	0
C=C/C=C(\C=C/C)C1(C(N)=O)CCOCC1	6	5	1	0
c1ccc2c(c1)Nc1ccccc1C2NNC1c2ccccc2Nc2ccccc21	69*	0	0	0
O=C(CSc1nnc(-c2cccnc2)s1)Nc1ccnc2ccccc12	48*	-11	-1	0
CCC(C)(C)NC(=O)C(OC(=O)c1ccco1)c1ccc(OC)cc1 (stereo unspecified)	-5	12	1	0
O=C(CN1CCOCC1)N/N=C/c1ccc(Cl)cc1Cl	2	9	0	1
Oc1cccc2ccc(/C=C/c3ccc(Cl)cc3)nc12	46*	5	-2	0
CC(C)(C)NCCOCCOc1cccc(Cl)c1Cl	4	39	0	0
COc1ccc(N2C(=O)c3ccccc3NC2c2ccc(-c3ccc([N+](=O)[O-])cc3)o2)cc1 (stereo unspecified)	41*	-4	0	0
CCOc1cc(C(=O)N2N=C(C)CC2(O)C(F)(F)F)cc(OCC)c1OCC (stereo unspecified)	61*	-2	1	0
FC(F)(F)c1cccc(NC(=S)NCC2CCCO2)c1 (stereo unspecified)	4	-19	0	0
Cc1ccc(-c2ncn(-c3ccc(Nc4nccc(-c5ccc(Cl)nc5)n4)cc3)n2)cn1	-17	8	0	0
COc1cc2c(c(OC)c1OC)-c1ccc(OC)c(=O)cc1[C@@H](NC(C)=O)CC2	58*	16	-1	0
COc1ccccc1C(=O)Nc1cccc(N2CCC(NCCSC)CC2)c1	47*	12	-1	0
SMILES	TEAD-YAP block	MITF inh	GPR151 ag	FBW7 act
COc1ccc(Br)cc1/C=N/NC(=O)CSc1ncccn1	-2	19	-2	0
COc1ccc(N/N=C(\C#N)C(=N)SCc2ccccc2)cc1	33*	3	1	0
COc1ccccc1CCNC1CCN(c2cccc(NC(=O)c3cccnc3)c2)CC1	10	-23	1	0
O=C(Nc1cc(=O)[nH]c(=O)[nH]1)c1cc(Br)ccc1Cl	54*	14	-1	0
CCOC(=O)CN(Cc1ccccc1)c1ccnc(Nc2ccc(-n3nc(C)nc3C)cc2)n1	53*	0	1	0
COc1cccc(O)c1O	43*	90*	-2	0
CCSc1ccccc1C(=O)NCCc1ccc(S(N)(=O)=O)cc1	2	-1	0	1
Cc1ccc(C(=O)/C=C/Nc2ccc(O)cc2C)cc1	40*	11	-1	0
CCOc1nc(Nc2ccc(Cl)cc2)nc(N2CCCCC2)n1	-14	-11	0	0
Cc1ccn2c(/C(=C3/N=C(c4ccccc4)OC3=O)N(C)C)cnc2c1	34*	9	0	0
COc1ccc(Br)cc1/C=C/C(=O)c1ccco1	61*	-4	0	0
CC(c1ccccc1)N1CC(O)=C(c2nc3ccccc3[nH]2)C1=N (stereo unspecified)	55*	-1	1	0
COc1cccc(OC)c1OCCCOc1ccc(C)cc1	-4	20	-1	1

Source: PubChem
